Shown are actives, neighbours in structure and some others; about 18% of the full set was active somewhere.
PLK1 PBD inh = inhibitors of human PLK1 polo-box domain binding; 360,000 compounds, 2.8% hits; Potency, µM, usual class: inhibitors; Plk1 PBD binding of FITC phosphopeptide, fluorescence polarization; note: series mostly up to about 57 µM; nearly all actives have a fitted effect of over 65% in size
DT40 TDP1 no CPT = qHTS for Inhibitors of human tyrosyl-DNA phosphodiesterase 1 (TDP1): qHTS in cells in absence of CPT | DT40 Tdp1-/- hTDP1 cells, no CPT, ATP luminescence, 48 h | Potency, µM (highest dose often 46.2 µM), usual class: inhibitors | 420,000 compounds, 15% hits | AID 686978, 2013; note: nearly all actives have a fitted effect of over 55% in size
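Stably hTDP1-transfected Tdp1-null chicken DT40 cells were treated with library compounds minus camptothecin and grown for at least 48 hr at 37 °C, after which cellular ATP was quantified by luminescence.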
VDR inh = blocks the human vitamin D receptor | VDR-SRC2-3 peptide fluorescence polarization, 2 h | P11473 | 400,000 compounds, 0.93% hits | Potency, µM, actives largely listed as inhibitors
Target sequence (P11473 whole entry, looked up): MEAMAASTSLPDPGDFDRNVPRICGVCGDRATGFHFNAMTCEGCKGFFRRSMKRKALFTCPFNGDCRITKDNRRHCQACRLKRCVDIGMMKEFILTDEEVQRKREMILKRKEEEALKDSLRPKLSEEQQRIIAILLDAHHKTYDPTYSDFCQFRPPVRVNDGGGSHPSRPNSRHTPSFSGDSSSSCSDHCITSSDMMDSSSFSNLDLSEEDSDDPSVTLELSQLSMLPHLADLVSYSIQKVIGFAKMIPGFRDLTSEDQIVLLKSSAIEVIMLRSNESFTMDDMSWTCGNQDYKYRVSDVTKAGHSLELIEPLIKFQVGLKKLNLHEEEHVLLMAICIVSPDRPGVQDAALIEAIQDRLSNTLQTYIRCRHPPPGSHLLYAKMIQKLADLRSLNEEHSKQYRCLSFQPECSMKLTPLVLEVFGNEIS
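Compounds are added to VDR with labelled SRC2-3 coactivator peptide and held 2 h at room temperature. Inhibition of the VDR–peptide interaction is then read as a change in fluorescence polarization.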
TDP1 inh = inhibitors of human tyrosyl-DNA phosphodiesterase TDP1 | Potency, µM (highest dose often 130 µM), most hits filed as inhibitors | 350,000 compounds, 0.28% hits | recombinant TDP1, AlphaScreen DNA substrate cleavage | AID 485290 | Q9NUW8; note: nearly all actives have a fitted effect of over 40% in size
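Tdp1 1 nM final; 15 min RT w/ cpd; substrate 15 nM, 5 min; beads 10 ug/ml, 10 min; AlphaScreen read. Neg ctrl: no enzyme.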
GCN5L2 inh = blocks human GCN5L2 histone acetyltransferase | Potency, µM (top dose mostly 58.9 µM), most hits filed as inhibitors | 390,000 compounds, 0.21% hits | GCN5L2 HAT assay, ThioGlo1 CoA-SH fluorescence | Q92830 | AID 504327
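qHTS, 1536-well. 20nM enzyme, pH 7.5 HEPES/EDTA/Tween-20 buffer; 15 min compound preinc., RT. Start: 75uM H3(1-25), 70uM AcCoA, 50uM ThioGlo1. Read Ex340/Em540 at t=0 (autofluorescence flag) and t=20 min.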
DT40 TDP1 CPT = DT40-hTDP1 cell growth loss with CPT; chicken DT40 Tdp1-/-;hTDP1 cells + 20 nM CPT, ATP luminescence, 48 h; Potency, µM (titrated, usually from 46.2 µM), usual class: inhibitors; 420,000 compounds, 12% hits; note: nearly all actives have a fitted effect of over 55% in size
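Chicken DT40 Tdp1-/- cells complemented with human TDP1, 400 cells/well, exposed to compounds plus 20 nM camptothecin for at least 48 h at 37 C; viability read as ATP content by CellTiter-Glo luminescence.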
Of the large screens only hits and unclear results are named; the others gave an inactive call; ! = not confirmed by another sample. Calls come from the whole dose curve; as a rule, active = well fitted curve in the direction sought with a large enough effect; inconclusive = small, poorly fitted or top-dose-only effect, or another doubt; inactive = no such curve, though single readings can be large; an effect the other way counts as inactive or inconclusive.

Cc1cc(S(=O)(=O)NCc2ccco2)c(C)cc1Cl	DT40 TDP1 no CPT inconclusive, DT40 TDP1 CPT inconclusive
N#Cc1c(NC(=S)NC(=O)c2ccccc2)sc2c1CCN(CCc1ccccc1)C2	none (no result: PLK1 PBD inh, DT40 TDP1 no CPT, VDR inh, DT40 TDP1 CPT)
Cc1coc2cc3oc(=O)c(CC(=O)NCc4ccccc4)c(C)c3cc12	DT40 TDP1 no CPT 5.2µM, DT40 TDP1 CPT 5.8µM (no result: PLK1 PBD inh)
C#Cc1ccc([C@@H]2C=C(C(=O)N3CCN(Cc4ccccc4)CC3)O[C@H](OCC)[C@H]2CCCO)cc1	DT40 TDP1 no CPT 23µM, DT40 TDP1 CPT inconclusive
Cn1c(=O)c2[nH]c(-c3ccccc3Cl)c(O)c2n(C)c1=O	none
CCCc1cc(C(=O)N2CCCC(Cc3cccc(Cl)c3)(C(=O)OCC)C2)n(C)n1 (centres undefined)	DT40 TDP1 no CPT 13µM, DT40 TDP1 CPT 18µM
COc1ccc(CCNC(=O)CCc2c(C)c3cc4c(C)c(C)oc4cc3oc2=O)cc1	DT40 TDP1 no CPT 21µM, DT40 TDP1 CPT 10µM (no result: PLK1 PBD inh)
COc1ccc(CNc2nc(-c3ccccc3)nn2S(=O)(=O)c2ccccc2)cc1	none (no result: PLK1 PBD inh, DT40 TDP1 no CPT, DT40 TDP1 CPT)
COc1ccc(N2C(=O)CC(Sc3nc(C)c4c(n3)CCCC4)C2=O)cc1 (centres undefined)	DT40 TDP1 no CPT 23µM, DT40 TDP1 CPT 18µM
Cc1ccsc1C(=O)OCC(=O)N1CC(C)CC(C)C1 (centres undefined)	none
COc1ccccc1C1CC(c2ccc(Cl)cc2)Nc2ncnn21 (centres undefined)	PLK1 PBD inh 27µM, DT40 TDP1 no CPT 21µM, DT40 TDP1 CPT 15µM
O=C(NNC(=O)c1cc(OCC(F)(F)F)ccc1OCC(F)(F)F)c1ccc(Cl)c(Cl)c1	DT40 TDP1 no CPT inconclusive, DT40 TDP1 CPT 23µM
O=C(NCc1ccc(Cl)c(Cl)c1)c1cc(C2CCCCN2C(=O)C2CCCCC2)on1 (centres undefined)	DT40 TDP1 no CPT 18µM, DT40 TDP1 CPT 16µM (no result: VDR inh, TDP1 inh, GCN5L2 inh)
COCc1cn(CC[C@@H]2CC[C@@H](NC(=O)Nc3ccc4c(c3)OCO4)[C@@H](CO)O2)nn1	none (no result: VDR inh, TDP1 inh, GCN5L2 inh)
COc1cccc(N2CCN(C(=O)c3cc4c(=O)n(Cc5ccccc5)ccc4nc3C)CC2)c1	DT40 TDP1 no CPT inconclusive, DT40 TDP1 CPT 16µM!
CC1CN(C(=S)Nc2cccc(Cl)c2)CC(C)O1 (centres undefined)	none
CCn1nc(C)c(CCN(C)C(=O)Nc2cc(C)cc(C)c2)c1C	DT40 TDP1 no CPT inconclusive, DT40 TDP1 CPT inconclusive (no result: PLK1 PBD inh)
Cc1c[n+]([O-])cc(C)c1[N+](=O)[O-]	none (no result: TDP1 inh, GCN5L2 inh)
CC(C)C[C@H](NC(=O)c1nc[nH]c1C(=O)NC(c1ccccc1)c1ccccc1)C(=O)OCc1ccccc1	DT40 TDP1 no CPT inconclusive, DT40 TDP1 CPT inconclusive
Oc1c(C(Nc2cccc(C(F)(F)F)c2)c2ccncc2)ccc2cccnc12 (centres undefined)	PLK1 PBD inh inconclusive, DT40 TDP1 no CPT 18µM, VDR inh inconclusive, DT40 TDP1 CPT 16µM
O=C1CC(c2ccc(F)cc2)Cc2nc(N3CCc4ccccc43)ncc21 (centres undefined)	none (no result: PLK1 PBD inh, DT40 TDP1 no CPT, VDR inh, DT40 TDP1 CPT)
O=C(Cn1cc(C(=O)c2ccccc2)c(=O)c2cc3c(cc21)OCCO3)Nc1ccc(F)c(F)c1	DT40 TDP1 no CPT inconclusive, DT40 TDP1 CPT 18µM (no result: PLK1 PBD inh)
Cc1oc2c(C)c3oc(=O)c(CCC(=O)NCCCN4CCCC4=O)c(C)c3cc2c1C	DT40 TDP1 no CPT inconclusive (no result: TDP1 inh)
Cc1ccc(OCCCN2CCC(C(O)(c3ccccc3)c3ccccc3)CC2)cc1	DT40 TDP1 no CPT inconclusive, DT40 TDP1 CPT inconclusive (no result: VDR inh, TDP1 inh, GCN5L2 inh)
CCOC(=O)C1=C(COC(=O)c2ccc(OC)c(OC)c2OC)NC(=O)NC1C (centres undefined)	DT40 TDP1 CPT inconclusive (no result: TDP1 inh)
C=CCN1c2ccccc2[C@]23C[C@@H](C(=O)OC)N(C(=O)c4cccs4)C2=NC(C(=O)OC)=C(C(=O)OC)[C@H]13	DT40 TDP1 no CPT inconclusive, DT40 TDP1 CPT inconclusive
Cc1cc(C)nc(SCC(=O)Nc2ccc(S(=O)(=O)N3CCCCC3)cc2)n1	DT40 TDP1 no CPT inconclusive, DT40 TDP1 CPT inconclusive
COc1ccc(CCN2C(=S)N(C)C(=O)C2CC(=O)Nc2ccc(OC)cc2)cc1 (centres undefined)	DT40 TDP1 no CPT inconclusive, DT40 TDP1 CPT 12µM
COC(=O)[C@@]12C[C@@H](CC(=O)NCc3ccc(C)o3)C(=O)N(Cc3cccc4ccccc34)C1=CCC(C)(C)C2	DT40 TDP1 no CPT 16µM, DT40 TDP1 CPT 21µM (no result: VDR inh, TDP1 inh, GCN5L2 inh)
COc1cc(OC)c(NC(=O)N2CCc3cc(S(=O)(=O)N4CCC(C)CC4)ccc32)cc1Cl	DT40 TDP1 no CPT 8.2µM, DT40 TDP1 CPT 10µM (no result: PLK1 PBD inh)
CC(NC(=O)Cc1ccc(S(=O)(=O)N2CCOCC2)s1)c1ccc(Br)cc1 (centres undefined)	DT40 TDP1 no CPT inconclusive, DT40 TDP1 CPT inconclusive (no result: TDP1 inh, GCN5L2 inh)
Cc1ccc2c(c1)C(=O)OC(C(=O)Nc1ncc(Cc3ccccc3)s1)C2 (centres undefined)	none (no result: PLK1 PBD inh, DT40 TDP1 no CPT, DT40 TDP1 CPT)
CCCC1=Nc2cc(C(=O)NCCCOC(C)C)ccc2Sc2ccccc21	DT40 TDP1 no CPT 4.11µM, DT40 TDP1 CPT 4.61µM
O=C(NCc1ccc2c(c1)OCO2)c1ccc2c(c1)N(Cc1cccc(Cl)c1)C(=O)c1ccccc1S2=O (centres undefined)	none (no result: PLK1 PBD inh)
CC(C)Cn1c(=O)c2sccc2n2c(CCCC(=O)NCCc3ccc(Cl)cc3)nnc12	DT40 TDP1 no CPT inconclusive, DT40 TDP1 CPT inconclusive (no result: PLK1 PBD inh)
O=C1C=C(NC2=CC3OC(c4ccccc4)OCC3OC2=O)CCC1 (centres undefined)	DT40 TDP1 no CPT 9.2µM, VDR inh 79µM, DT40 TDP1 CPT 8.2µM
Cc1nn(Cc2c(F)c(F)c(F)c(F)c2F)c(C)c1NC(=O)c1c([N+](=O)[O-])c(C)nn1C	DT40 TDP1 no CPT inconclusive, DT40 TDP1 CPT inconclusive
CCc1ccc(/C=C2\CN(CC)Cc3c2nc2ccccc2c3C(=O)O)cc1	GCN5L2 inh 2µM

Source: PubChem (National Center for Advancing Translational Sciences (NCATS))
